Compounds without any hit were thinned out: in the full panel of roughly 83,000, 20% have a hit.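 Single-dose data. Exposure time 48 hours. Values below 10 considered active.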 Unmarked numbers belong to inactive results. Calls of active or inactive are those of the source.
Legend:
Experiment in all cases: NCI-60 one-dose screen, 48 h (100 = growth as untreated, 0 = no growth, -100 = all killed)
Settings in all cases: 10 µM unless noted
SR leukemia = system: SR leukemia
RPMI-8226 leukemia = system: RPMI-8226 leukemia
OVCAR-8 ovarian = system: OVCAR-8 ovarian
OVCAR-5 ovarian = system: OVCAR-5 ovarian
OVCAR-4 ovarian = system: OVCAR-4 ovarian
SK-OV-3 ovarian = system: SK-OV-3 ovarian
IGROV1 ovarian = system: IGROV1 ovarian
OVCAR-3 ovarian = system: OVCAR-3 ovarian
HS 578T breast = system: HS 578T breast
NCI/ADR-RES ovarian = system: NCI/ADR-RES ovarian
T-47D breast = system: T-47D breast
BT-549 breast = system: BT-549 breast
MDA-MB-435 melanoma = system: MDA-MB-435 melanoma
SW-620 colon = system: SW-620 colon
MCF7 breast = system: MCF7 breast
HCT-116 colon = system: HCT-116 colon
HCC-2998 colon = system: HCC-2998 colon
KM12 colon = system: KM12 colon

Compound | growth (SR leukemia) | growth (RPMI-8226 leukemia) | growth (OVCAR-8 ovarian) | growth (OVCAR-5 ovarian) | growth (OVCAR-4 ovarian) | growth (SK-OV-3 ovarian) | growth (IGROV1 ovarian) | growth (OVCAR-3 ovarian) | growth (HS 578T breast) | growth (NCI/ADR-RES ovarian) [%] | growth (T-47D breast) | growth (BT-549 breast) | growth (MDA-MB-435 melanoma) | growth (SW-620 colon) | growth (MCF7 breast) | growth (HCT-116 colon) | growth (HCC-2998 colon) | growth (KM12 colon)
Cc1nc2c(c(-c3ccccc3)n1)Cc1c(ccc3ccccc13)O2 | 107% | 87% | 95.1% | 93.1% | 99.4% | 96.4% | 118% | 99.1% | 83.3% | 98 | 84.6% | 90% | 119% | 96.4% | 89.1% | 90.6% | 111% | 89.1%
C/C(=C(\c1ccc(OCCCN(C)C)cc1)c1ccc(OC(=O)Cc2ccccc2)cc1)c1ccc(Cl)cc1 | -34.9% (active) | 27.1% | 89.2% | 89.3% | 69.8% | 73.3% | 88.4% | 70.4% | 66.4% | 85.1 | 51.2% | 83.9% | 57.7% | 84.6% | 23.5% | 58.3% | 73.6% | 67.4%
C=C(C)[C@@H]1CCC[C@]2(C(=O)OC)CC[C@]3(C)[C@@H](CC[C@@H]4[C@@]5(C)CCCNC(C)(C)[C@@H]5CC[C@]43C)[C@@H]12 | 54.5% | 75.7% | 89.6% | 86.4% | 88.1% | 95.8% | 65.3% | 74.4% | 87.4% | 98.8 | 75.9% | 93.9% | 92.9% | 86.7% | 86.5% | 93.3% | 96.3% | 85.8%
Nc1cc(-c2ccc(Cl)cc2)nn1-c1nc(-c2ccc(Br)cc2)cs1 | 91.3% | 100% | 103% | 93.7% | 103% | 92.4% | 99.9% | 106% | 98% | 105 | 98.2% | 100% | 99.7% | 106% | 89.8% | 94.4% | 101% | 104%
O=C(Nc1cccc2c1C(=O)c1cccc(NC(=O)c3ccc(C(=O)Nc4cccc5c4C(=O)c4cccc(NC(=O)c6ccccc6)c4C5=O)cc3)c1C2=O)c1ccccc1 | 9.04% (active) | 105% | 98.1% | 91.1% | 98.9% | 99.4% | 41.1% | 106% | 99.5% | 101 | 101% | 72.4% | 112% | 99.9% | 104% | 104% | 101% | 102%
COc1cc2ncnc(Nc3ccc(S(=O)(=O)Nc4cc(C)on4)cc3)c2cc1OCCCN1CCOCC1 | 103% | 106% | 98.2% | 106% | 94.8% | 95% | 108% | 113% | 103% | 106 | 84.4% | 91.6% | 106% | 106% | 96.1% | 102% | 107% | 103%
COc1cc2c(cc1-c1c(C)noc1C)ncc1nc(C3CCOCC3)n(C3CCC(OC(F)F)CC3)c12 (stereo not given) | 36.4% | 18% | 69.1% | 71% | 48.8% | 17.3% | 55.7% | 44.7% | 54.9% | 53.7 | 11.3% | 77.1% | 48.9% | 76.3% | 18.5% | 66.1% | 56.5% | 44.3%
COc1cc2nc3cc([N+](=O)[O-])ccc3c(NCCCNCCO)c2cc1OC | -12.4% (active) | -1.84% (active) | -28.9% (active) | -15.2% (active) | -47.2% (active) | -59% (active) | -29.9% (active) | -44.6% (active) | -16.1% (active) | 93.3 | -30.1% (active) | -73.4% (active) | -100% (active) | -25% (active) | -28.5% (active) | -33.7% (active) | -47.9% (active) | -33.6% (active)
C=C(C[n+]1ccccc1)[C@@H]1CC[C@]2(C(=O)OC)CC[C@]3(C)[C@H](CC[C@@H]4[C@@]5(C)CCC(=O)C(C)(C)[C@@H]5CC[C@]43C)[C@@H]12 | 84.8% | 52.3% | 90.3% | 101% | 55% | 99% | 64.2% | 58.9% | 87.9% | 103 | 81.4% | 72.8% | 77.6% | 89% | 82.9% | 96.9% | 90.9% | 78.4%
COc1ccc(CNc2ccc3nc(CCC4CCCCC4)[nH]c3c2)cc1 | 46.8% | 40.2% | 73.6% | 83.4% | 40.1% | 82% | 61% | 75.4% | 79.7% | 70.3 | 41% | 96.7% | 80.9% | 75% | 68.4% | 50.7% | 30.8% | 79.8%
COc1cc(CNC(=O)CCCC/C=C/C(C)C)ccc1OCc1cn(-c2ccc(C(F)(F)F)cc2)nn1 | 70.4% | 53.4% | 41.1% | 96.6% | 98.6% | 91.3% | 58.7% | 107% | 80.4% | 48.2 | 70.2% | 84.5% | 107% | 41.3% | 75.2% | 2.97% (active) | 94.8% | 81.2%
O=C1/C(=C/c2ccc(-c3ccc(Cl)cc3)o2)SC(=S)N1CCc1ccc(O)cc1 | 24.5% | 55.5% | 16.4% | 75.2% | 25.6% | 44.8% | 31.8% | 24.1% | 36.6% | 77.3 | 43.9% | 64.6% | 19.7% | 26.6% | 77.9% | 48.8% | 89.6% | 22.9%
CC(C)(C#N)c1cc(C(=O)Nc2cc(Nc3ncccc3-c3ncnc4nc[nH]c34)ccc2F)cc(C(F)(F)F)c1 | 52.4% | 40.6% | 49.5% | 32.1% | 46.6% | 91.1% | 8.69% (active) | 70.1% | 30.9% | 52.2 | 52% | 71% | 29.5% | 37.5% | 57.4% | 15.4% | 41.8% | 43.7%
C[C@@H]1N=C(c2ccc(Cl)cc2Cl)Nc2nc3ccccn3c2C1=O | 33% | 75.2% | 68.1% | 91.2% | 89.5% | 50.1% | 41.9% | 2.44% (active) | 52% | 44.5 | 64.3% | 55.6% | -16.6% (active) | 25.2% | 16.8% | 28.1% | 75.4% | 23.8%
C#CCOc1cccc(Nc2c(Cl)c(CCl)nc3ccc(Oc4ccccc4)cc23)c1 | 10.4% | 24.5% | 24.8% | 82.7% | 75% | 109% | 43.2% | 31.6% | 74.9% | 60.2 | 82.1% | 15.8% | 15.6% | 20.6% | 12.9% | 27.2% | 104% | 69.7%
